# BRCA1 expr act – BRCA1 expression activation; MCF7-BRCA1-FFLuc reporter, luminescence, 48 h; response scale: scaled: vehicle 0%, 10 µM genistein 100%; Potency, µM (doses to about 46.1 µM), for the others: top-dose activation, actives largely listed as activators; 380,000 compounds, 1.1% hits; also: potency is read from the fitted curve at half-maximal effect; nearly all actives have a fitted effect of over 80% in size
#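 Luminescence from a BRCA1-driven firefly luciferase in MCF7 cells was the read-out, taken 15 min after substrate addition following 48 h compound exposure at 37 °C. Data were normalized to a 10 microM genistein control and DMSO vehicle.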
# Gal4-VP16 FLuc – counter-screen for ROR gamma inhibitors: Gal4-VP16 reporter; Drosophila S2 Gal4-VP16 UAS-luciferase, luminescence, 20 h; Potency, µM (highest dose often 53.6 µM), for inactives: at the top dose activity, negative = inhibition, most hits filed as inhibitors; 310,000 compounds, 3.5% hits;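 also: Gal4-VP16 expression switched on by copper sulfate through the metallothionein promoter; potency is read from the fitted curve at half-maximal effect; % is scaled to controls: 0 for no effect and ±100 for the full control effect; nearly all actives have a fitted effect of over 50% in size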
# RORg inh – blocks mouse ROR gamma transcriptional activity; Drosophila S2 Gal4-RORgamma UAS-luciferase reporter, 20 h; 310,000 compounds, 5.4% hits; P51450; Potency, µM (titrated, usually from 53.6 µM), for inactives: at the highest dose activity change, negative = inhibition, actives largely listed as inhibitors; also: potency is read from the fitted curve at half-maximal effect; % is scaled to controls: 0 for no effect and ±100 for the full control effect; nearly all actives have a fitted effect of over 60% in size
# Target sequence (P51450 whole entry, looked up, the tested form may be a part): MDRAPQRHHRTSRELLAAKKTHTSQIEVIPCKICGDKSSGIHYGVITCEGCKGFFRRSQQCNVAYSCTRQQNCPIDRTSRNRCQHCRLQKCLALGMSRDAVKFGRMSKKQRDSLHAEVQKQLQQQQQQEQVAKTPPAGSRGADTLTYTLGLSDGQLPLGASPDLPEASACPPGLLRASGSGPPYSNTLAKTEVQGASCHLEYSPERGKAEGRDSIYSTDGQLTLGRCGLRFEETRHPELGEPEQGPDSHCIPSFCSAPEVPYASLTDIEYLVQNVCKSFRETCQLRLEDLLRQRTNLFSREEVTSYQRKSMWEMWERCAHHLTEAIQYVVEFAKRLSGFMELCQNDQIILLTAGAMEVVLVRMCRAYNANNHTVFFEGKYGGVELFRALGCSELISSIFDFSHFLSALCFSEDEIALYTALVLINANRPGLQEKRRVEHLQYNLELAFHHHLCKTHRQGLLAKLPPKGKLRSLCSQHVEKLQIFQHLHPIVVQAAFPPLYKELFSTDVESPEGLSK
#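 Luciferase reporter read in Schneider cells carrying Gal4-RORγ (mouse) and UAS-Photinus luciferase; cells given compound 1 h before 700 uM copper sulfate induction, then incubated 20 h at ambient temperature.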
# Giardia killer – kills Giardia lamblia; Giardia lamblia trophozoite viability; activity change, % at 7.66 µM, hits read low; 340,000 compounds, 0.15% hits; AID 540267; in the data active = activity change below about -80%; inconclusive = between about -30% and that limit;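 also: parasites exposed to compound for two days anaerobically before the ATP read; % is scaled to controls: 0 for no effect and ±100 for the full control effect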
#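 Giardia trophozoites, 100 cells per well, were exposed to compounds for 48 hrs at 37 deg C under anaerobic conditions; viability was then read as ATP content by bioluminescence after 15-30 min at room temperature.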
# ELG1 repair inh – ELG1-dependent DNA repair inhibition; HEK293T ELG1-luciferase reporter, luminescence, 16 h; DNA damage induced by 5-fluorouridine; Potency, µM (highest dose often 46.1 µM), without a hit: at the highest dose activity change, negative = inhibition, hits mostly inhibitors; 330,000 compounds, 2.3% hits; also: potency is read from the fitted curve at half-maximal effect; % is scaled to controls: 0 for no effect and ±100 for the full control effect; nearly all actives have a fitted effect of over 55% in size
#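 5-Fluorouridine DNA damage + compound/DMSO, 2,000 cells/well, 16 h, 37 °C/5% CO2. ONE-Glo, 30 min RT, luminescence. Readout = decrease in reporter signal.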
# p53 reactivator – mutant p53 re-activation in reporter cells; H1299 p53-A138V BP100-luciferase reporter, luminescence, 24 h; Potency, µM (titrated, usually from 92.2 µM), without a hit: at the top dose activity change, positive = activation, actives largely listed as activators; 320,000 compounds, 0.063% hits; AID 504706; also: potency is read from the fitted curve at half-maximal effect; % of control where 0% means no effect; nearly all actives have a fitted effect of over 45% in size
#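 p53-null H1299 cells stably carrying temperature-sensitive p53-A138V and a BP100-luciferase reporter were pinned with compounds (4-point, 1:5 series) and held 24 hrs at 37 deg C. Luminescence was read 10 min after detection reagent.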
# * = called active by the depositor; ? = inconclusive; . = not tested or not shown; [ ] = another dose, or the depositor's remark. Sampled rows, rich in hits. Any-hit rate of the full collection: about 7.6%. Unless noted, calls follow the shape of the dose curve; as a rule, active = well fitted curve in the direction sought with a large enough effect; inconclusive = small, poorly fitted or top-dose-only effect, or another doubt; inactive = no such curve, though single readings can be large; an effect the other way counts as inactive or inconclusive.
SMILES,BRCA1 expr act,Gal4-VP16 FLuc,RORg inh,Giardia killer,ELG1 repair inh,p53 reactivator
COc1cccc(OC)c1C(=O)Nc1nc2cc3c(cc2s1)OCO3,-18%,-18%,-36%,0,4%,-2%
CCOC(=O)C1=C(COC(=O)c2cccc(N(C)C)c2)NC(=O)NC1C (centres undefined),4.5µM*,.,.,4,?,18%
CCc1nnc(NC(=O)CSc2nnc(CSc3nc(C)cc(C)n3)o2)s1,3%,13µM*,5.6µM*,5,0%,0%
CCc1ccc(NC(=S)N(Cc2ccccc2)Cc2ccccn2)cc1,-2%,?,0.32µM*,0,10%,3%
CCOc1ccccc1Nc1ncnc2ccc(Br)cc12,-28%,-7%,-8%,-8,0%,-4%
O=C(COc1ccc(Br)cc1)Nc1ccc(S(=O)(=O)Nc2ccccn2)cc1,-12%,2%,3%,0,1%,-5%
CCOC1=C2CN(S(=O)(=O)c3ccc(Cl)cc3)[C@H](c3ccccc3)C[C@@H]2N(S(=O)(=O)c2ccc(C)cc2)[C@H](c2ccccc2)C1,-1%,.,.,.,.,.
CCOC(=O)C1CCN(C2=NC(=O)/C(=C/c3ccc(Cl)cc3)S2)CC1,-26%,3%,2%,-3,-9%,-4%
O=c1[nH]c(=O)n(-c2ccc(F)cc2)c2c1C(C(F)(F)F)(C(F)(F)F)N=C(c1ccc(F)cc1)N2,-96%,16µM*,-26%,-9,?,0%
COc1ccc(CNC(=O)c2ccc(C(C)(C)C)cc2)cc1,3.5µM*,-14%,2%,-3,?,11%
CCCC(=O)NC(=S)Nc1ccccc1C(F)(F)F,-70%,?,7.9µM*,12,.,.
COc1ccc(-c2oc3cccnc3c2-c2ccc(OC)nc2)cc1,27%,12%,-16%,-1,12%,10%
O=C(Nc1ccc2c(c1)OCO2)c1cc(C2CCCCN2C(=O)OCCF)on1 (centres undefined),5%,.,.,.,.,.
COCCCNC(=S)N/N=C/c1ccc2ccccc2c1,-17%,18µM*,4.5µM*,-29,-6%,4%
Cn1c2ccccc2c2nnc(SCCN3CCOCC3)nc21,27%,17%,16%,-4,11%,4%
O=C(Nc1ccc(F)cc1)NC1CCN(Cc2nnnn2Cc2ccco2)CC1,3%,2%,22%,-4,-1%,0%
CCCc1noc(-c2cccc([N+](=O)[O-])c2)n1,-5%,11%,1%,-29,0%,29%
CC(C)n1c(=S)[nH]c2cc(Cl)ccc21,-14%,20µM*,?,2,-6%,0%
COc1cc(/C=C/C(=O)N2CCCN(C(=O)/C=C/c3cc(OC)c(OC)c(OC)c3)CC2)cc(OC)c1OC,-20%,25%,-7%,-1,16%,9%
Cc1cccc(C(=O)Nc2ccc(N3CCN(c4ccc(C(F)(F)F)cn4)CC3)nc2)c1,-3%,-7%,0%,-7,16%,-2%
CCCOc1ccc(-c2c(C(=O)N/N=C/c3ccc(C)cc3)nnn2-c2nonc2N)cc1,-38%,-13%,?,-26,-20%,-5%
O=C(Nc1cccc(S(=O)(=O)N2CCCCCC2)c1)c1ccc(Cl)nc1,-68%,.,.,-14,21µM*,-6%
C=C1C(=O)OC2C1CCC(C)=C1C(=O)C3OC3(C)C12 (centres undefined),-87%,.,.,10,.,.
COc1cc(/C=C/c2ccc3c(Br)cc(Br)c(O)c3n2)ccc1O,-77%,0.32µM*,0.4µM*,10,?,7%
CC(/C=N/NC(=O)Cn1nccc1C)=C\c1ccc(C(C)C)cc1,65%,-8%,32%,8,?,20%
SMILES,BRCA1 expr act,Gal4-VP16 FLuc,RORg inh,Giardia killer,ELG1 repair inh,p53 reactivator
O=C1OCC2=C1C(c1ccc3c(c1)OCO3)Sc1ccccc1N2 (centres undefined),-34%,14µM*,-23%,-9,-3%,-4%
Cc1cc(C(=O)Nc2nc(-c3ccccn3)cs2)ccc1[N+](=O)[O-],-77%,2.8µM*,1.1µM*,-16,?,28%
Cc1cc(C)c2[nH]c(=O)c(CN(Cc3ccco3)C(=S)NCC3CCCO3)cc2c1 (centres undefined),-6%,3%,2%[10 µM],9,?,-2%
Cc1ccc2c(c1)nnn2C1CCN(C(=O)C23CC4CC(CC(C4)C2)C3)CC1,-10%,5%,15%,-3,23µM*,-9%
S=c1[nH]nc(-c2ccc3ccccc3n2)n1-c1ccccc1,6%,2µM*,1.4µM*,17,?,-8%
COC(=O)N/N=C(C)/C=C/c1ccccc1,3.5µM*,.,.,26,.,.
Cc1cc(C(=O)N2CCN(S(=O)(=O)c3ccccc3F)CC2)c(C)o1,0%,7%,13µM*,-16,-7%,-1%
Cc1onc(-c2ccccc2)c1C(=O)N[C@@H]1C(=O)N2[C@@H]1SC(C)(C)[C@@H]2C(=O)O,.,-7%,17%,.,-2%,7%
CCn1c(=O)c(C(=O)Nc2nc3ccccc3[nH]2)c(O)c2ccccc21,-44%,8.9µM*,11µM*,-17,1%,-9%
CCCC(=O)N1CCN(c2nc3ccccc3s2)CC1,?,?,?,-24,?,?
CNCc1c(OCc2ccccc2F)ccc2ccccc12,-48%,-3%,22%,-8,-16%,-3%
Cc1nnc(SCC(=O)NNC(=O)c2ccco2)n1-c1ccccc1,-14%,-4%,-8%,23,?,-3%
O=C(Nc1ccc(S(=O)(=O)N2CCN(c3ccccc3)CC2)cc1)c1cccs1,-47%,-11%,?,8,12µM*,3%
O=C(NCCc1ccccc1)c1ccc2nc(N3CCCCC3)sc2c1,102%,.,.,.,.,.
Nc1ccccc1C(=O)N(Cc1ccccc1)Cc1ccccc1,-6%,3%,-11%,-8,-9%,-14%
Cn1c(NCCOc2ccccc2)nc2cc(-c3ccc(F)cc3)sc2c1=O,15%,.,.,.,.,.
COc1ccc(C(=O)N2c3ccccc3C(=O)OC2c2ccc3c(c2)OCO3)cc1 (centres undefined),11µM*,-30%,-30%,?,?,?
O=C(CN1CCOCC1)Nc1nc(-c2ccc3c(c2)CCN3S(=O)(=O)c2ccccc2)cs1,-61%,?,-31%,14,?,-11%
COc1ccccc1NC(=O)CSc1ncc(CO)n1Cc1ccc(F)cc1,-13%,3%,-30%,-7,1%,-4%
Cn1cc(Cl)c(C(=O)NNC(=S)NCc2ccco2)n1,-16%,-4%,20%,0,-7%,2%
O=C(N/N=C/c1c(O)ccc2ccccc12)c1cccnc1,-80%,13µM*,10µM*,3,3.7µM*,?
CCNc1nc2c(c(=O)n(Cc3ccccc3)c(=O)n2C)n1Cc1ccccc1,-26%,0%,-2%,-8,13µM*,-8%

# Screens (PubChem)
